Shown is part of a subset that was picked to be rich in hits.
VACV mCherry inh = qHTS for Stage-Specific Inhibitors of Vaccinia Orthopoxvirus: mCherry Reporter Primary qHTS; Vaccinia virus mCherry reporter infection, fluorescence; hit rate 0.63% among 310,000; AID 720579, 2013; Potency, µM (series often up to 36.5 µM), for the others: at the highest dose activity change, negative = inhibition, most hits filed as inhibitors; calls by dose curve; tested in A549 cells; further: potency means the concentration at half of the fitted maximal effect; on the % scale 0 is the no-effect control and ±100 the full control effect; nearly all actives have a fitted effect of over 35% in size
Vaccinia Venus = qHTS for Stage-Specific Inhibitors of Vaccinia Orthopoxvirus: Venus Reporter Primary qHTS. Vaccinia virus Venus reporter expression, fluorescence. Potency, µM (highest dose often 36.5 µM), inactives show at the highest dose activity change, negative = inhibition, actives largely listed as inhibitors. hit rate 0.46% among 330,000. AID 720580, 2013; calls by dose curve; tested in A549 cells; further: potency means the concentration at half of the fitted maximal effect; on the % scale 0 is the no-effect control and ±100 the full control effect; nearly all actives have a fitted effect of over 30% in size
CHX counter = Cycloheximide Counterscreen for Small Molecule Inhibitors of Shiga Toxin. cell reporter, cycloheximide protein synthesis inhibition counterscreen. hit rate 12% among 300,000. max response, %; in the data active means max response mostly above about 13%, no sharp cut-off; inactive means mostly below about 14%; further: read at 38.3 µM for the half of the compounds with a filed dose; 0% is about no effect
Marburg entry inh = qHTS for inhibitors of binding or entry into cells for Marburg Virus. hit rate 1.8% among 300,000. Potency, µM (series often up to 37.8 µM), without a hit: at the top dose activity change, negative = inhibition, most hits filed as inhibitors. Marburg virus pseudotyped entry inhibition, cell reporter. AID 540276, 2011; calls by dose curve; tested in HEK293 cells; further: potency means the concentration at half of the fitted maximal effect; on the % scale 0 is the no-effect control and ±100 the full control effect
Shiga inhibitor = A qHTS for Small Molecule Inhibitors of Shiga Toxin; Vero cells, Shiga toxin protein synthesis inhibition reporter; inhibition, % at 38.7 µM; hit rate 9.2% among 290,000; in the data active means inhibition mostly above about 28%, no sharp cut-off; inactive means mostly below about 43%; further: 0% is about no effect
LASV entry inh = qHTS for Inhibitors of binding or entry into cells for Lassa Virus; Potency, µM (doses to about 37.9 µM), inactives show at the highest dose activity change, negative = inhibition, actives largely listed as inhibitors; Lassa virus pseudotype entry inhibition, cell reporter; hit rate 1.2% among 300,000; calls by dose curve; tested in HEK293 cells; further: potency means the concentration at half of the fitted maximal effect; on the % scale 0 is the no-effect control and ±100 the full control effect; nearly all actives have a fitted effect of over 50% in size
* = called active by the depositor; i = inactive; ? = inconclusive; nt = no result shown; [ ] = dose if it differs, or a comment.

SMILES	VACV mCherry inh	Vaccinia Venus	CHX counter	Marburg entry inh	Shiga inhibitor	LASV entry inh
Cc1ccc(C(=O)/C=C/c2cn(CN3CCN(C)CC3)c3ccccc23)cc1	nt	nt	35*	?	85*	-4%
O=C(c1cc2sccc2n1Cc1ccccc1)N1CCCc2ccccc21	-10%	-8%	41*	?	135*	-1%
c1ccc(-c2oc3ncnc(NCCCn4ccnc4)c3c2-c2ccccc2)cc1	-30%	-20%	0	?	-14	-30%
COc1ccc(C(=O)N/N=C/c2ccccn2)cc1	-15%	-8%	nt	nt	nt	nt
CCCC(=O)Nc1nnc(CCc2ccccc2)s1	nt	nt	7	nt	12	nt
O=S(=O)(NCCNCC=Cc1ccc(Br)cc1)c1cccc2cnccc12	-11%	?	nt	nt	nt	nt
O=C(CSc1ccc(F)cc1)Nc1ccccc1N1CCOCC1	nt	nt	-7	nt	-3	nt
C=CCNC(=O)COc1ccccc1C#N	nt	nt	9	nt	37	nt
C=C1C(=O)C23C(O)C1CCC2C12CCCC(C)(COC(C)=O)C1C(O)C3(O)OC2 (stereo not given)	2.5µM*	4µM*	nt	?	nt	11µM*
Cc1cc(C(=O)Nc2ccc(N3CCCC3)c(Cl)c2)ccc1[N+](=O)[O-]	-21%	-18%	47*	?	31*	4%[46.1 µM]
O=C(COc1ccc2ccccc2c1Br)Nc1cccnc1	nt	nt	37*	nt	138*	nt
CCOC(=O)C1(CC2CC2)CCN(S(=O)(=O)C[C@]23CC[C@H](CC2=O)C3(C)C)CC1	-28%	-14%	-1	-22%[46.1 µM]	7	7%[46.1 µM]
CCn1ccc(C(=O)Nc2ccccc2Cl)n1	nt	nt	41*	nt	63*	nt
CCn1c(-c2cccc(OC)c2)nc2cc(NC(C)=O)cc(C(=O)N3CCCC(C(C)=O)C3)c21 (stereo not given)	-16%	-9%	nt	nt	nt	nt
Cc1cc(C(=O)Nc2sc(C)c(-c3ccc(F)cc3)c2C(N)=O)no1	nt	8%	62*	?	84*	?
Cc1ccc(S(=O)(=O)N(C)C)cc1NC(=O)c1ccncc1	nt	nt	-3	nt	1	nt
CC(=O)c1cccc(-n2nnnc2SCC(=O)Nc2ccccc2N2CCCCC2)c1	-24%	-37%	2	11µM*	8	?
N#CCOC(=O)C1CCN(S(=O)(=O)c2ccc3c(c2)OCCO3)CC1	-15%	-4%	nt	18%	nt	5%
Cc1c([C@@H]2Nc3ccccc3NC3=C2C(=O)CC(C)(C)C3)cnn1C	nt	nt	nt	2%	nt	nt
O=C(N/N=C/c1cccs1)c1cccc2cc[nH]c12	nt	nt	-2	?	15	0%
CCNc1nc(NCC)nc(SCCOc2ccc(C)cc2)n1	-7%	-17%	-4	16µM*	-13	?
CCOc1ccc(NC(=O)c2cccs2)c([N+](=O)[O-])c1	-2%	4%	87*	?	120*	?
CSc1ccc(-c2nc3cccc(C)n3c2Nc2ccc3c(c2)OCO3)cc1	-28%	-25%	nt	-1%[46.1 µM]	nt	?
Cc1ccc(NC(=O)CCCc2c[nH]c3ccccc23)nc1	nt	nt	5	nt	16	nt
O=C(COC(=O)c1ccc(Br)cc1)NCCC1=CCCCC1	-9%	5%	-3	-10%[46.1 µM]	31	0%
SMILES	VACV mCherry inh	Vaccinia Venus	CHX counter	Marburg entry inh	Shiga inhibitor	LASV entry inh
CCOC(=O)c1sc(N(Cc2ccccc2)C(=O)CSc2nnc(C3CC3)n2N)nc1C	?	-29%	17*	-14%	79*	-17%
Cc1cc(NC(=O)C(C)SCC(=O)Nc2ccccc2OC(F)F)no1 (stereo not given)	-1%	-8%	-3	-1%	24	-6%
CC(C)(C)c1cc(CCC(=O)NCc2ccncc2)cc(C(C)(C)C)c1O	-13%	-11%	19*	-2%	24	4%
Oc1ccc(/C(Cc2ccc3ccccc3n2)=N\Nc2ccccc2)c(O)c1	-10%	-17%	34*	?	69*	?
O=C(/C(=N\Nc1ccc([N+](=O)[O-])cc1)Sc1nnnn1-c1ccccc1)c1ccccc1	?	?	-2	0.89µM*	-12	12%
COc1ccc2nc(NC(=O)CSc3nnc(-c4ccoc4C)n3C)sc2c1	-18%	-24%	46*	3%	80*	-37%
COc1ccc(C(=O)/C=C/Nc2cccc(O)c2)cc1	nt	nt	-1	3%	-12	23%
COc1ccc(OC)c(CNc2nc3ccccc3n2CCN2CCCCC2)c1	nt	nt	-4	?	-7	-11%
Cc1ccc(Cl)c(NC(=O)Nc2csc3c2CCCC3)c1	-6%	-9%	nt	10%[46.1 µM]	nt	nt
CCOC(=O)N1CCN(c2ncnc3c2[nH]c2ccc(OC)cc23)CC1	?	?	-2	10µM*	-7	?
O=C(/C=C/Nc1ccc(S(=O)(=O)Nc2ncccn2)cc1)c1ccc2ccccc2c1	i	-14%	1	8%[46.1 µM]	5	3%
CCOC(=O)c1c(C(F)(F)F)cc(-c2ccc(F)cc2)nc1C	-7%	-15%	8	?	14	0%
O=C(Nc1cc(Cl)ccc1Cl)c1noc2c1CCCC2	2%	-10%	2	nt	-2	nt
CCOc1ccc2nc(N3CCC(C(=O)NCCCN4CCOCC4)CC3)sc2c1	-16%	-5%	37*	?	56*	-11%
Clc1ccc2nc(-c3ccccn3)c(Nc3ccc4c(c3)OCO4)n2c1	8%	4%	-2	1%	11	?
Cc1ccccc1NC(=O)n1ncc2cc(Cl)ccc21	-21%	2%	21*	19%[46.1 µM]	29	17%[46.1 µM]
Cc1cccc(/C(N)=N/OC(=O)CCc2ccccc2)c1	i	-14%	32*	15%	52*	4%
COCCNc1nnnc2c1sc1nc(N3CCOCC3)c3c(c12)CCCC3	nt	nt	-3	nt	-3	nt
Cc1cc(C)nc(SCC(=O)c2ccc(F)cc2F)n1	nt	nt	20*	nt	nt	nt
COC(=O)COc1ccc2cc(-c3ccc(OC)cc3)c(=O)oc2c1	nt	nt	2	nt	-6	nt
COc1cc2c(cc1OC)[C@@H]1O[C@](CCCCN3C(=O)c4ccccc4C3=O)(C2)OC2=C1C(=O)c1ccccc1C2=O	nt	nt	nt	-9%[14.2 µM]	nt	nt
COc1ccc(C(=O)Nc2ccc3c(c2)C(=O)c2ccccc2C3=O)cc1OC	0%	1%	31*	8%	22	4%
COc1ccc2nc(NC(=O)Nc3ccccc3OC)sc2c1	?	-21%	49*	?	102*	?
Cc1ccsc1/C=N/NC(=O)c1nnn(-c2nonc2N)c1-c1ccc2c(c1)OCO2	i	-4%	-3	8%[46.1 µM]	-5	-8%[46.1 µM]
Cc1ccc(Cl)cc1NC(=O)Nc1nnc(N2CCCC(C)C2)s1 (stereo not given)	-23%	-19%	nt	?	nt	2%[46.1 µM]
CC(C)(C)NC(=S)NNC(=O)c1ccc2ncccc2c1	-20%	-17%	21*	?	47*	21%[46.1 µM]
CC[n+]1c(/C=C/N(C)c2ccccc2)oc2ccc(Cl)cc21	-10%	-12%	5	?	6	?
